# Results reported in ChEMBL document CHEMBL3988442, “University of Dundee, Small-Polar-MMV Screening Library” (2021).
# About 960 (1.5%) of roughly 66,000 compounds showed an effect of 50% or more. This excerpt belongs to a sample that is enriched for strong results.
# Tested on: Trypanosoma brucei
# Assay: Trypanosoma brucei 72 hour study
# Assay type: functional, organism-based
# Set-up: scale not given: in the data most compounds retested in dose-response had high values
structure (smiles),measurement,setting,value
CCNc1nc(C(=O)N(C)Cc2nc(CC)no2)cs1,Percent Effect,"30 µM, 30.03 µM",-27.33%
CC(C)c1nc(C2CCCN2c2cnc3ccccc3n2)no1 (centres undefined),Percent Effect,"30.3 µM, […]",-0.9034%
CC(C)c1nc(C2CCCN2c2cnc3cc(F)c(F)cc3n2)no1 (centres undefined),Percent Effect,"30.3 µM, […]",85.34%
CC(C)c1nc(C2CCCN2c2ccnc(C3CCCC3)n2)no1 (centres undefined),Percent Effect,"30.3 µM, […]",-51.91%
Cc1noc(C)c1CN1CCc2ncnc(-c3ccoc3)c2CC1.O=C(O)C(F)(F)F,Percent Effect,"30.3 µM, […]",-51.79%
c1ccc(Oc2ccc(OC34CCCN(CC3)C4)cc2)cc1 (centres undefined),Percent Effect,"30.3 µM, […]",99.82%
COc1cc(C#N)ccc1OC12CCCN(CC1)C2 (centres undefined),Percent Effect,"30 µM, 30.03 µM",-13.64%
c1ccc(Oc2cccc(OC34CCCN(CC3)C4)c2)cc1 (centres undefined),Percent Effect,"30.3 µM, […]",99.26%
Cc1cnccc1CNCc1ccc(OC23CCCN(CC2)C3)cc1 (centres undefined),Percent Effect,"30 µM, 30.03 µM",6.423%
Cc1nc(CNCc2cccc(OC34CCCN(CC3)C4)c2)n[nH]1 (centres undefined),Percent Effect,"30 µM, 30.03 µM",3.883%
O=c1[nH]nc(CNCc2ccc(OC34CCCN(CC3)C4)cc2)[nH]1 (centres undefined),Percent Effect,"30 µM, 30.03 µM",-0.5692%
Cl.O=C(Nc1cccc(CNCc2cccs2)c1)C1CC1,Percent Effect,10 µM,-25.65%
O=C(CC1CCC2(CC1)CCN(Cc1ccncc1)CC2)N1CCCC1.O=C(O)C(F)(F)F,Percent Effect,"30.3 µM, […]",-30.07%
CCCn1c(N2CCCC(C)C2)nc2c(C)nn(C)c2c1=O (centres undefined),Percent Effect,"30.3 µM, […]",99.54%
CCCn1c(N2CCCCC2)nc2c(C)nn(C)c2c1=O,Percent Effect,"30.3 µM, […]",-27.42%
CCCn1c(N2CCCC2)nc2c(C)nn(C)c2c1=O,Percent Effect,"30.3 µM, […]",-10.23%
CC(C)CS(=O)(=O)N1C[C@H]2C[C@H](C(=O)N3CCOCC3)[C@@H](C1)O2,Percent Effect,"30.3 µM, […]",-39.74%
COc1ncccc1CNc1snc(Cl)c1C#N,Percent Effect,"30 µM, 30.03 µM",-23.85%
CC(C)c1cc(C(=O)NCCCN(C)C)nc(N2CCCC2)n1,Percent Effect,"30.3 µM, […]",85.35%
CCN(CC)CCNC(=O)c1cc(C(C)C)nc(N2CCCC2)n1,Percent Effect,"30 µM, 30.03 µM",-3.491%
COCCCNC(=O)c1cc(C(C)C)nc(N2CCCC2)n1,Percent Effect,"30.3 µM, […]",-9.807%
Cc1nc(C(=O)N2CC[C@@]3(C[C@@H](NS(C)(=O)=O)CCO3)C2)cs1,Percent Effect,"30.3 µM, […]",-224.6%
Cc1ccn(-c2ccc(NCc3ccccc3F)nn2)n1,Percent Effect,"30.3 µM, […]",-5.586%
Cc1ccn(-c2ccc(NCc3cccnc3N3CCCCC3)nn2)n1,Percent Effect,"30.3 µM, […]",1.055%
Cc1ccn(-c2ccc(NCc3ccnc(N4CCCCC4)c3)nn2)n1,Percent Effect,"30.3 µM, […]",100.1%
CC1c2ncc(CNC(=O)C3CC3)n2CCN1Cc1ccsc1.O=C(O)C(F)(F)F (centres undefined),Percent Effect,"30.3 µM, […]",-8.055%
O=C(CCOCC(F)(F)F)NS(=O)(=O)c1cccnc1,Percent Effect,"30.3 µM, […]",-16.93%
N#Cc1cccc(S(=O)(=O)NC(=O)CCOCC(F)(F)F)c1,Percent Effect,"30.3 µM, […]",72.29%
N#Cc1cccc(S(=O)(=O)NC(=O)COCC(F)(F)F)c1,Percent Effect,"30.3 µM, […]",-64.9%
